Measured values as given in PubChem BioAssay AID1159580 (chemical genetic matrix, 2015).
Several values for one entry are separate records, joined by “and”; a condition that tells them apart may be missing. Identical values can stand only once. The campaign covered roughly 5,500 compounds. About 2,000 (36%) were called active. Roughly 18% stayed inconclusive and do not appear here. Some of the results follow. Unmarked numbers belong to inactive results. Rule as the data show it: active = normalized growth mostly below about 0.91 (no sharp cut-off); inconclusive = no clear call, values can overlap the other calls; inactive = mostly above about 0.92.

Experiment: chemical genetic growth profiling, strain panel (AID 1159580);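 also: tested at 20 µM; growth read once vehicle control cultures reached saturation at 30 °C; 1 = growth at the plate median or of vehicle wells; lower values mean less growth of the strain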
Conditions: S. cerevisiae deletion strains, growth OD

CC1CCC(NC(=O)N(CCCl)N=O)CC1 (stereo not drawn)
normalized growth (locus YAL021C, strain ccr4, hits give low values): 0.899 (active)
normalized growth (locus YAL026C, strain drs2, hits give low values): 0.24 (active)
normalized growth (locus YAL030W, strain snc1, hits give low values): 0.796 (active)
normalized growth (locus YBL061C, strain skt5, hits give low values): 0.965
normalized growth (locus YBR009C, strain hhf1, hits give low values): 0.244 (active)
normalized growth (locus YBR021W, strain FUR4, hits give low values): 1.02
normalized growth (locus YBR023C, strain chs3, hits give low values): 0.876 (active)
normalized growth (locus YBR171W, strain sec66, hits give low values): 0.68 (active)
normalized growth (locus YBR229C, strain ROT2, hits give low values): 0.998
normalized growth (locus YBR231C, strain swc5, hits give low values): 0.755 (active)
normalized growth (locus YBR279W, strain paf1, hits give low values): 0.863 (active)
normalized growth (locus YCL011C, strain gbp2, hits give low values): 0.095 (active)
normalized growth (locus YCL016C, strain dcc1, hits give low values): 0.703 (active)
normalized growth (locus YCL029C, strain bik1, hits give low values): 1.01
normalized growth (locus YCL061C, strain MRC1, hits give low values): 0.335 (active)
normalized growth (locus YCL069W, strain vba3, hits give low values): 0.834 (active)
normalized growth (locus YCR088W, strain abp1, hits give low values): 0.182 (active)
normalized growth (locus YDL005C, strain med2, hits give low values): 0.952
normalized growth (locus YDL035C, strain GPR1, hits give low values): 0.946
normalized growth (locus YDL040C, strain nat1, hits give low values): 0.983
normalized growth (locus YDL074C, strain BRE1, hits give low values): 0.874
normalized growth (locus YDL101C, strain DUN1, hits give low values): 0.995
normalized growth (locus YDL134C, strain PPH21, hits give low values): 0.995
normalized growth (locus YDL185W, strain tfp1, hits give low values): 1.01
normalized growth (locus YDL192W, strain arf1, hits give low values): 1
normalized growth (locus YDR001C, strain nth1, hits give low values): 0.678 (active)
normalized growth (locus YDR069C, strain doa4, hits give low values): 0.958
normalized growth (locus YDR101C, strain arx1, hits give low values): 0.99
normalized growth (locus YDR137W, strain rgp1, hits give low values): 0.718 (active)
normalized growth (locus YDR150W, strain NUM1, hits give low values): 0.998
normalized growth (locus YDR159W, strain sac3, hits give low values): 0.852 (active)
normalized growth (locus YDR162C, strain NBP2, hits give low values): 0.968
normalized growth (locus YDR195W, strain ref2): 0.994
normalized growth (locus YDR297W, strain sur2, hits give low values): 0.951
normalized growth (locus YDR318W, strain mcm21, hits give low values): 0.979
normalized growth (locus YDR334W, strain swr1, hits give low values): 0.187 (active)
normalized growth (locus YDR335W, strain msn5, hits give low values): 0.933
normalized growth (locus YDR388W, hits give low values): 1.01
normalized growth (locus YDR392W, strain spt3, hits give low values): 0.126 (active)
normalized growth (locus YDR502C, strain sam2, hits give low values): 0.859 (active)
normalized growth (locus YEL003W, strain gim4, hits give low values): 0.0715 (active)
normalized growth (locus YEL037C, strain rad23, hits give low values): 0.865 (active)
normalized growth (locus YEL061C, strain CIN8 (second series), hits give low values): 0.339 (active)
normalized growth (locus YEL061C, strain CIN8, hits give low values): 0.992
normalized growth (locus YER015W, strain faa2, hits give low values): 0.593 (active)
normalized growth (locus YER016W, strain bim1, hits give low values): 0.895 (active)
normalized growth (locus YER110C, hits give low values): 1.01
normalized growth (locus YER111C, strain swi4, hits give low values): 0.961
normalized growth (locus YER155C, strain BEM2 (second series), hits give low values): 0.112 (active)
normalized growth (locus YER155C, strain BEM2, hits give low values): 1
normalized growth (locus YER167W, strain BCK2, hits give low values): 0.938
normalized growth (locus YFR010W, strain ubp6, hits give low values): 0.85 (active)
normalized growth (locus YGL078C, strain dbp3, hits give low values): 0.957
normalized growth (locus YGL086W, strain mad1, hits give low values): 0.937
normalized growth (locus YGL167C, strain pmr1, hits give low values): 0.98
normalized growth (locus YGL173C, strain kem1, hits give low values): 0.895 (active)
normalized growth (locus YGL227W, strain vid30, hits give low values): 0.07 (active)
normalized growth (locus YGL240W, strain doc1, hits give low values): 0.8 (active)
normalized growth (locus YGL248W, strain PDE1, hits give low values): 1
normalized growth (locus YGL253W, strain hxk2, hits give low values): 0.771 (active)
normalized growth (locus YGR135W, strain pre9, hits give low values): 0.935
normalized growth (locus YGR252W, strain gcn5, hits give low values): 0.993
normalized growth (locus YHR013C, strain ard1, hits give low values): 0.578 (active)
normalized growth (locus YHR027C, strain rpn1, hits give low values): 0.695 (active)
normalized growth (locus YHR030C, strain SLT2, hits give low values): 0.991 and 0.89
normalized growth (locus YHR079C, strain IRE1 (second series), hits give low values): 1
normalized growth (locus YHR079C, strain IRE1, hits give low values): 0.866
normalized growth (locus YHR094C, strain hxt1, hits give low values): 1.01
normalized growth (locus YHR129C, strain ARP1, hits give low values): 0.974
normalized growth (locus YHR142W, strain chs7, hits give low values): 0.476 (active)
normalized growth (locus YHR200W, strain rpn10, hits give low values): 0.982
normalized growth (locus YIL066C, strain RNR3, hits give low values): 0.949
normalized growth (locus YIL073C, strain SPO22, hits give low values): 1.02
normalized growth (locus YIL125W, strain kgd1, hits give low values): 0.929 (active)
normalized growth (locus YIR030C, strain dcg1, hits give low values): 0.995
normalized growth (locus YJL092W, strain hpr5, hits give low values): 0.644 (active)
normalized growth (locus YJL095W, strain BCK1 (second series), hits give low values): 0.887 (active)
normalized growth (locus YJL095W, strain BCK1, hits give low values): 0.928 and 0.908
normalized growth (locus YJL115W, strain asf1, hits give low values): 0.622 (active)
normalized growth (locus YJL129C, strain trk1, hits give low values): 0.196 (active)
normalized growth (locus YJL134W, strain LCB3, hits give low values): 0.997
normalized growth (locus YJL154C, strain vps35, hits give low values): 0.975
normalized growth (locus YJL164C, strain tpk1, hits give low values): 0.545 (active)
normalized growth (locus YJL166W, strain qcr8, hits give low values): 0.427 (active)
normalized growth (locus YJL168C, strain set2, hits give low values): 1.01
normalized growth (locus YJL187C, strain SWE1 (second series), hits give low values): 1
normalized growth (locus YJR043C, strain POL32, hits give low values): 0.662 (active)
normalized growth (locus YJR066W, strain TOR1, hits give low values): 0.894
normalized growth (locus YKL009W, strain mrt4, hits give low values): 0.921
normalized growth (locus YKL068W, hits give low values): 0.983
normalized growth (locus YKL085W, strain MDH1 (second series), hits give low values): 0.912 (active)
normalized growth (locus YKL085W, strain MDH1, hits give low values): 0.912 (active)
normalized growth (locus YKL160W, strain elf1, hits give low values): 0.914
normalized growth (locus YKL190W, strain CNB1, hits give low values): 0.996
normalized growth (locus YKR001C, strain vps1, hits give low values): 0.841 (active)
normalized growth (locus YKR026C, strain gcn3, hits give low values): 0.225 (active)
normalized growth (locus YKR091W, strain srl3, hits give low values): 0.81 (active)
normalized growth (locus YLL001W, strain dnm1, hits give low values): 0.929
normalized growth (locus YLL026W, hits give low values): 0.289 (active)
normalized growth (locus YLL041C, strain sdh2, hits give low values): 0.657 (active)
normalized growth (locus YLR027C, strain aat2, hits give low values): 0.344 (active)
normalized growth (locus YLR039C, strain RIC1, hits give low values): 0.771
normalized growth (locus YLR058C, strain SHM2, hits give low values): 0.995
normalized growth (locus YLR102C, strain apc9, hits give low values): 1.01
normalized growth (locus YLR113W, strain HOG1, hits give low values): 0.902
normalized growth (locus YLR221C, strain rsa3, hits give low values): 0.0809 (active)
normalized growth (locus YLR258W, strain gsy2, hits give low values): 0.728 (active)
normalized growth (locus YLR262C, strain YPT6 (second series), hits give low values): 0.635 (active)
normalized growth (locus YLR262C, strain YPT6, hits give low values): 0.656
normalized growth (locus YLR268W, strain sec22, hits give low values): 0.894
normalized growth (locus YLR320W, strain mms22, hits give low values): 0.232 (active)
normalized growth (locus YLR330W, strain CHS5, hits give low values): 0.977
normalized growth (locus YLR342W, strain FKS1 (second series), hits give low values): 0.991
normalized growth (locus YLR342W, strain FKS1, hits give low values): 0.819 (active)
normalized growth (locus YLR357W, strain rsc2, hits give low values): 0.549 (active)
normalized growth (locus YLR370C, strain arc18, hits give low values): 0.913
normalized growth (locus YLR371W, strain rom2, hits give low values): 0.941
normalized growth (locus YLR384C, strain iki3, hits give low values): 0.956
normalized growth (locus YLR418C, strain cdc73, hits give low values): 0.554 (active)
normalized growth (locus YML016C, strain PPZ1, hits give low values): 1
normalized growth (locus YML032C, strain rad52, hits give low values): 1.01
normalized growth (locus YML120C, strain ndi1, hits give low values): 0.128 (active)
normalized growth (locus YML124C, strain tub3, hits give low values): 1
normalized growth (locus YMR058W, strain fet3, hits give low values): 0.216 (active)
normalized growth (locus YMR078C, strain ctf18, hits give low values): 1
normalized growth (locus YMR125W, strain sto1, hits give low values): 0.0911 (active)
normalized growth (locus YMR129W, hits give low values): 0.0909 (active)
normalized growth (locus YMR205C, strain PFK2, hits give low values): 0.728 (active)
normalized growth (locus YMR223W, strain ubp8, hits give low values): 0.974
normalized growth (locus YMR231W, strain pep5, hits give low values): 0.981
normalized growth (locus YMR307W, strain GAS1, hits give low values): 0.721
normalized growth (locus YNL067W, strain RPL9B, hits give low values): 0.926
normalized growth (locus YNL071W, strain lat1, hits give low values): 0.0878 (active)
normalized growth (locus YNL153C, strain GIM3, hits give low values): 0.882
normalized growth (locus YNL183C, strain NPR1, hits give low values): 0.9
normalized growth (locus YNL209W, strain ssb2, hits give low values): 0.798 (active)
normalized growth (locus YNL233W, strain BNI4, hits give low values): 0.917
normalized growth (locus YNL248C, strain rpa49, hits give low values): 0.0991 (active)
normalized growth (locus YNL250W, strain rad50, hits give low values): 0.94
normalized growth (locus YNL271C, strain bni1, hits give low values): 0.93
normalized growth (locus YNL298W, strain CLA4, hits give low values): 0.957
normalized growth (locus YNL307C, strain MCK1, hits give low values): 0.89 (active)
normalized growth (locus YNL322C, strain KRE1 (second series), hits give low values): 0.121 (active)
normalized growth (locus YNL322C, strain KRE1, hits give low values): 0.985
normalized growth (locus YNR049C, strain mso1, hits give low values): 0.939
normalized growth (locus YNR052C, strain pop2, hits give low values): 1.02
normalized growth (locus YOL012C, strain htz1): 0.346
normalized growth (locus YOL147C, strain pex11, hits give low values): 1
normalized growth (locus YOR001W, strain rrp6, hits give low values): 0.084 (active)
normalized growth (locus YOR061W, strain CKA2, hits give low values): 1
normalized growth (locus YOR069W, strain VPS5, hits give low values): 0.998
normalized growth (locus YOR070C, strain gyp1, hits give low values): 0.658 (active)
normalized growth (locus YOR080W, strain dia2, hits give low values): 0.988
normalized growth (locus YOR083W, strain WHI5, hits give low values): 0.598 (active)
normalized growth (locus YOR106W, strain vam3, hits give low values): 0.598 (active)
normalized growth (locus YOR136W, strain idh2, hits give low values): 0.992
normalized growth (locus YOR144C, strain elg1, hits give low values): 0.998
normalized growth (locus YOR184W, strain ser1, hits give low values): 0.161 (active)
normalized growth (locus YOR231W, strain MKK1, hits give low values): 0.89
normalized growth (locus YOR265W, strain rbl2, hits give low values): 0.894 (active)
normalized growth (locus YOR270C, strain vph1, hits give low values): 0.503 (active)
normalized growth (locus YOR290C, strain snf2, hits give low values): 0.853 (active)
normalized growth (locus YOR316C, strain cot1, hits give low values): 1
normalized growth (locus YPL051W, strain arl3, hits give low values): 0.816 (active)
normalized growth (locus YPL078C, strain atp4, hits give low values): 0.878 (active)
normalized growth (locus YPL106C, strain sse1, hits give low values): 0.823 (active)
normalized growth (locus YPL240C, strain hsp82, hits give low values): 0.795 (active)
normalized growth (locus YPL256C, strain CLN2, hits give low values): 0.855
normalized growth (locus YPR119W, strain clb2, hits give low values): 1
normalized growth (locus YPR141C, strain kar3, hits give low values): 0.979
normalized growth (locus YPR163C, strain tif3, hits give low values): 0.964
normalized growth (locus YPR167C, strain met16, hits give low values): 0.999
normalized growth (strain wtn01, hits give low values): 0.858 (active)
